# Shown is part of a subset that was picked to be rich in hits.
# Pf Dd2 growth: qHTS Primary assay for Inhibitors of Plasmodium falciparum Dd2 growth in vitro; 120,000 tested, 4.3% active; AID 1347417, 2020; P. falciparum Dd2 growth, SYBR Green, 72 h; Potency, µM (series often up to 28.9 µM), inactives show at the top dose activity, negative = inhibition, most hits filed as inhibitors; active = well fitted inhibition curve with a large enough effect;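 note: plate controls were DMSO vehicle for no effect and reference drug for full effect; nearly all actives have a fitted effect of over 65% in size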
#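 Infected erythrocytes (Dd2, 0.3% parasitemia, 2.5% hematocrit final) are added to compound in RPMI-1640/Albumax II medium, grown 72 h at 37C in low oxygen, then lysed with saponin/Triton-X containing SYBR Green and read by fluorescence.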
# An asterisk follows results filed as active; i = inactive; [ ] = dose if it differs, or a comment. Potency is the fitted concentration of half-maximal effect.
SMILES,Pf Dd2 growth
COc1ccc(-c2nc(CSCC(=O)N3CCN(c4ccccc4)CC3)c(C)o2)cc1,7.1µM*
CN1C(=O)C(CC(=O)NCc2noc(-c3c(F)cccc3F)n2)N(C)C1=O (configuration not stated),1%
COc1ccc(-n2c(/C=C/c3c(C)[nH]c4ccccc34)nc3ccccc3c2=O)cc1,-14%
CS(=O)(=O)N1CCN(C(=O)C2CC(=O)N(c3n[nH]c4cccc(F)c34)C2)CC1 (configuration not stated),-3%
COCc1cc(=O)n(CC(=O)Nc2ccc(F)cc2)c(N2CCOCC2)n1,25%
Cc1cccc(-c2noc([C@@H]3Cc4nc[nH]c4CN3C(=O)C3CCCCC3)n2)c1,-12%[44.1 µM]
CC(C)[C@@H](N)C(=O)N1CCC(n2nccc2NC(=O)c2ccccc2)CC1,-3%
CC(=O)N1CCc2c(sc(NC(=O)CSc3ccc(F)cc3)c2-c2nc3ccccc3s2)C1,i
CCOC(=O)N1CCc2c(sc(NCc3cccc(F)c3)c2C(=O)Nc2ccc(OCC)cc2)C1,13µM*
Cc1cccc(OCc2ccc(-c3nc(C#N)c(N4CCN(c5ccccc5)CC4)o3)o2)c1,10µM*
CCOc1ccccc1CNC(=O)c1ccc2c(c1)sc1nc(-c3cccc(OC)c3)cn12,11µM*
CC(C)N[C@@H]1CC[C@@H]1NC(=O)c1ccc(C(F)(F)F)cc1C(F)(F)F,i
O=C(CSc1nc2c(oc3ccccc32)c(=O)n1-c1ccccc1F)Nc1ccccc1,-12%
CC(C)(Oc1nn(CC2CCOCC2)c2ccccc12)C(=O)NC1CCOCC1,-8%[44.1 µM]
O=C(NCCN1CCOCC1)C1Cn2cccc2C(=O)N1Cc1ccccc1 (configuration not stated),25%
Cc1ccoc1C(=O)N1CCC(Oc2ccccc2F)(C(=O)O)CC1,-12%
COc1cccc(N2CCN(C(=O)CN3CCSc4ccc(S(=O)(=O)N(C)C)cc43)CC2)c1,11µM*
O=C(Cn1ncc2c([nH]c3ccccc32)c1=O)NCC1CCN(Cc2ccc(F)cc2)CC1,i
COC(=O)[C@H](CC1CCCCC1)NC(=O)[C@@H]1CN(C(=O)c2cccnc2)CCN1S(C)(=O)=O,-7%
COc1ccc(-n2nc(C)c([C@H]3C=C[C@@H](OC(=O)N[C@H](C)c4ccccc4)C3)c2C)cc1,7.9µM*
COc1ccc(F)c(CN2CCC(CCC(=O)N3CCN(c4ccccc4)CC3)CC2)c1,-30%
O=C1Nc2cc(Cl)ccc2C(=O)N2CC[C@H](NS(=O)(=O)c3cccs3)[C@@H]12,i
Cc1ccc(CN2Cc3[nH]cnc3C[C@H]2c2nc(-c3ccc4ccccc4c3)no2)cc1,-29%[44.1 µM]
COc1cc(NC(=O)c2oc3c(c2C)-c2nn(Cc4cccc(Cl)c4)cc2CC3)cc(OC)c1,-28%
COc1ccc(S(=O)(=O)NC[C@H]2COCc3nc4ccc(C)cc4n32)cc1,-29%[44.1 µM]
SMILES,Pf Dd2 growth
COc1ccc(NC(=O)CSc2cn(CC(=O)N3CCOCC3)c3ccccc23)cc1OC,13%
COc1ccc(Br)cc1CNC(=O)CSc1n[nH]c(-c2ccccc2)n1,3%
CCC1CCCCN1CCNC(=O)CCc1cc2ccccc2[nH]c1=O (configuration not stated),i
Cc1cccc(CN2CCn3c(nnc3[C@@H]3C[C@@H](O)CN3Cc3ccccc3)C2)c1,-7%
COc1ccccc1NC(=O)Cn1c(=O)n(Cc2ccco2)c(=O)c2cccnc21,13%
CS(=O)(=O)N1CCC2(C1)OC(=O)Nc1ccccc12 (configuration not stated),24%[44.1 µM]
COc1ccc(-n2nc(C3CCN(C(=O)c4ccccc4)CC3)[nH]c2=O)cc1,-21%
Cn1ncc(N2CCC(NC(=O)Cc3ccc(F)cc3)CC2)cc1=O,-11%
COCCNC(=O)c1ccc(-n2c(-c3ccccc3)cc3c2CCC(C)C3)cc1 (configuration not stated),-31%
CCCn1c2ccccc2c2cnn(CC(=O)NC(C)CC)c(=O)c21 (configuration not stated),5%
COc1cc(OC)cc(C(=O)N2CCN(c3cc(-c4ccc(Cl)cc4)[nH]n3)CC2)c1,-14%
CN1C(=O)CO[C@H](c2ccc(NC(=O)CCc3ccccc3)cc2)[C@H]1CO,-18%[44.1 µM]
Cc1c(C(=O)O)sc2ncnc(NCC3(O)CCCCC3)c12,1%
CCOC(=O)c1ccc(NC(=O)C2CCCN(c3cnccn3)C2)cc1 (configuration not stated),-11%
CCOC(=O)N1CCC(NC(=O)c2cnn(-c3ccc(OC)cc3)c2C2CCN(C(=O)OC(C)(C)C)CC2)CC1,8.9µM*
COCCN1C(=O)[C@@H]2C[C@@H](CN2C)Oc2ccccc21,-14%[44.1 µM]
CN1C(=O)CC(C(=O)O)C12CCN(Cc1cnn(-c3ccc(F)cc3)c1)CC2 (configuration not stated),-3%
O=C(CN1C(=O)NC(c2ccc(Cl)cc2)C2=C1COC2=O)Nc1ccc2c(c1)OCCO2 (configuration not stated),-14%
COCCNC(=O)c1ccc(Cn2c(SCC(N)=O)nc3ccccc3c2=O)cc1,-27%
CC(C)N1C(=O)C2(CCCCC2)C1C(=O)N1CCN(C)CC1 (configuration not stated),-18%
Cc1cccc(CNC(=O)c2oc3c(c2C)-c2nn(Cc4ccccc4Cl)cc2CC3)c1,-25%
O=C(Nc1ccccc1Cl)N1CC(c2nnc(-c3ccncc3)o2)C2(CCOCC2)C1 (configuration not stated),5%
COc1cc(OC)cc(C(=O)NCC2CCCN(Cc3cnn(C)c3C)C2)c1 (configuration not stated),-12%
NC(Cc1ccccc1)C(=O)N1CCC2(CC1)CN(C(=O)c1ccc(Cl)cc1)CCO2 (configuration not stated),0.63µM*
Cc1ccc(CN2CC(Oc3ccccc3C(=O)NC3CC3)C2)o1,-16%
SMILES,Pf Dd2 growth
O=C1NCCCCCCN(S(=O)(=O)c2cccnc2)[C@H]2C[C@H](c3nc(-c4cccnc4)no3)C[C@@H]12,2.8µM*
COc1cccc2c1OCC(CNC(=O)CCc1cn3ccccc3n1)C2 (configuration not stated),10%
CCC(=O)N(C1CCOCC1)C1CCN(Cc2ccc(C)cc2C)CC1,-22%
COCc1nnc([C@@H]2CC(F)(F)CN2C(=O)Cc2ccccc2C)o1,i
O=C(c1ccc2c(c1)CC(=O)N2Cc1ccccc1)N1CCN(C2CCCCC2)CC1,1.4µM*
CCOc1ccccc1NC(=O)N1CCC(c2noc(COC)n2)C1 (configuration not stated),-7%
Cc1cc(C)c(Cn2c3ccccc3c3cnn(CC(=O)NCc4ccc(Cl)cc4)c(=O)c32)c(C)c1,7.9µM*
COc1ccc(N2CCN(CCCNC(=O)Nc3ccccc3)CC2)cc1,i
CCOC(=O)c1cnc2c(ccc3ccccc32)c1Nc1cccc(OC)c1,51%
O=C(COc1ccccc1)Nc1sc2c(c1C(=O)Nc1ccccc1Cl)CCCCC2,97%
Cc1cc(NC(=O)N2CCCC(Cn3c(C)nc4cccnc43)C2)ccc1Br (configuration not stated),-18%
CN(C)c1ccc(CN2CCC(c3nc4ccncc4[nH]3)C2)cc1 (configuration not stated),-18%[44.1 µM]
CCOc1ccc(/C=C/C(=O)Nc2ccc3nc(N(CC)CC)cc(C)c3c2)cc1OC,1µM*
COc1cccc(N2C(=O)N[C@@H]3CCN(C(=O)c4cccs4)[C@@H]3C2=O)c1,6%[44.1 µM]
CC(NC(=O)C1CCC1)C(=O)N1CCN(c2ccccn2)CC1 (configuration not stated),i
COc1ccc(-c2ccc3c(c2)C(=O)N2CCN(C(=O)COc4ccccc4)C[C@@H]2C(=O)N3)cc1,i
CC(C)n1cc(CN2CC[C@@H](c3ccc4ccccc4c3)[C@H](O)C2)cn1,10µM*

# Source: PubChem BioAssay (National Center for Advancing Translational Sciences (NCATS))
